Results published in PubChem BioAssay (NCI).
Compounds without any hit were thinned out: in the full panel of roughly 83,000, 20% have a hit.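 Cell lines were cultured in 96-well plates, exposed to a single compound concentration, and assessed for percent growth 48 hours later.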 A number with no mark means an inactive call. The source made the active and inactive calls. The calls were made as follows: active = growth percent below 10; inactive = the rest.

What was measured:
Experiment in all cases: NCI-60 one-dose screen, 48 h (100 = growth as untreated, 0 = no growth, -100 = all killed)
Conditions in all cases: 10 µM unless noted
[1] = tested on: SK-MEL-2 melanoma
[2] = tested on: EKVX NSCLC
[3] = tested on: SN12C renal
[4] = tested on: UO-31 renal
[5] = tested on: TK-10 renal
[6] = tested on: ACHN renal
[7] = tested on: CAKI-1 renal
[8] = tested on: A498 renal
[9] = tested on: CCRF-CEM leukemia
[10] = tested on: MOLT-4 leukemia

Structure (SMILES) | growth [1] | growth [2] | growth [3] | growth [4] | growth [5] | growth [6] | growth [7] | growth [8] | growth [9] | growth [10]
COc1ccc(Nc2ncc(Br)c(NCCCNC(=O)c3cccs3)n2)cc1 | 46.8% | 55.6% | 21.5% | -0.36% (active) | 24.3% | 21.3% | 16.2% | 51.7% | 16.3% | 19.5%
O=C(Nc1nc2cc(C(=O)N3CCN(C(c4ccccc4)c4ccccc4)CC3)ccc2o1)c1ccc(NC2CCCCC2)c([N+](=O)[O-])c1 | 90.8% | 52.5% | 53.8% | 66.5% | 84.5% | 47% | 54.5% | 76.2% | 28.3% | 47.9%
CC1=NC2=Nn3c(c4cnn(-c5ccccc5)c4n/c3=N\N)NN2C(c2ccccc2)=C1 | 101% | 80.7% | -63.4% (active) | 70.3% | 109% | 85.8% | 76.5% | 91% | 101% | 103%
CCC(C)(C)C(=O)O[C@H]1C[C@@H](C)C=C2C=C[C@H](C)[C@H](CC[C@@H]3CC(SCCN)CC(=O)O3)[C@H]21 (stereo not given in full) | 91.1% | 105% | 77% | 68.6% | 92.1% | 95.8% | 83.9% | 90.3% | 12.1% | 77.7%
Cc1ccc(C2=Nc3c(N)ncnc3NC(c3cccc(Nc4ccnc5cc(C(F)(F)F)ccc45)c3)C2)cc1 (stereo not given) | -11.1% (active) | 25.2% | 50% | 26.4% | 64.7% | 58.1% | 21% | 47.8% | 4.56% (active) | -2.37% (active)
OB1OCc2cc(/C=C/c3cccc(C(F)(F)F)c3)ccc21 | 60.2% | 26.5% | 15.2% | -28.6% (active) | -19.3% (active) | -91.6% (active) | -46% (active) | 6.25% (active) | 7.57% (active) | -3.42% (active)
CN(C)CCNC(=O)c1ccc(-c2nc3ccc4[nH]ncc4c3c3c2C2CCC3C2)cc1 (stereo not given) | -5.51% (active) | 68.4% | 10.2% | 8.05% (active) | 83% | 17.4% | 15.2% | -20.9% (active) | 6.57% (active) | -8.33% (active)
CCOC(=O)C(=O)C(C(=O)OCC)c1ccccc1 (stereo not given) | 101% | 103% | 108% | 87.7% | 106% | 105% | 97.9% | 107% | 90.4% | 90%
COc1cc2c(cc1OCCCN1CCN(CCCOc3cc4c(cc3OC)C(=O)N3CC(F)(F)C[C@H]3C=N4)CC1)N=C[C@@H]1CC(F)(F)CN1C2=O | 90.6% | 197% | 54.7% | 82.4% | 115% | 78.3% | 35% | 86.1% | -28.2% (active) | 26.9%
OCCn1cc(-c2nc(-c3c[nH]c4ncccc34)cs2)c2ccccc21 | 98.6% | 32% | 80% | 37.8% | 82.5% | 69.3% | 73.7% | 34.7% | 84.8% | 71.2%
COc1cc(OC)c(/C=C/C(=O)c2c(OC)cccc2OC)c(OC)c1 | -14.9% (active) | 42.9% | 24.1% | 28.9% | 33.5% | 19.6% | 14.8% | 21.4% | 16.2% | 18.6%
COc1ccc(C(=O)C/C(=C\c2ccc(Cl)cc2)C(=O)NCc2ccccc2)cc1 | 79.6% | 95.6% | 91.3% | 76% | 72.7% | 92.7% | 87.4% | 88% | 73.5% | 72.9%
CCSc1oc(-c2ccccc2)nc1[P+](c1ccccc1)(c1ccccc1)c1ccccc1 | -9.57% (active) | 11% | 3.37% (active) | -31.3% (active) | 24.1% | -5.44% (active) | 1.2% (active) | -32.8% (active) | 11.1% | 1.34% (active)
CC(C)C1=NOC(=O)C1=Cc1cn(-c2ccccc2)nc1-c1ccc(F)cc1 | 94.6% | 97.2% | 62.8% | 74.2% | 75.2% | 71.4% | 62.2% | 82.2% | 10.7% | 17.8%
CCOC(=O)C/C(=N\Nc1cc(=O)[nH]c2ccc(Br)cc12)C(=O)OCC | 103% | 109% | 100% | 71.4% | 126% | 95.7% | 83.1% | 122% | -36.7% (active) | -15.7% (active)
Cn1cc(-c2ccc3nc(-c4ccc(CC(=O)ONc5cc(C(C)(C)C)on5)cc4)cnc3c2)cn1 | 13% | 39.2% | 26.1% | 20.9% | 21.3% | 13.4% | 6.91% (active) | 15.6% | 38.8% | 11.6%
N#Cc1ccc2c(c1)C(=O)c1c-2n(CCCN)c(=O)c2cc([N+](=O)[O-])ccc12 | -52.2% (active) | -88% (active) | -100% (active) | -100% (active) | -100% (active) | -100% (active) | -91.4% (active) | -39.3% (active) | -72.6% (active) | -62.2% (active)
COc1ccc(C2=C(Nc3ccc(C(=O)Nc4ccccc4)cc3)C(=O)N(C)C2=O)cc1 | 85.1% | 96.8% | 99.2% | 71.8% | 95.4% | 89.9% | 80.9% | 116% | 85.4% | 76.7%
O=C(CSc1nnc(-c2cnccn2)n1-c1ccccc1)c1ccc(Cl)cc1 | 96.4% | 103% | 87.5% | 94.2% | 99.2% | 99.8% | 102% | 93.1% | 92.1% | 93.4%
COc1ccc2c(c1)c(-c1nc(-c3c[nH]c4ccncc34)cs1)cn2C | -45.2% (active) | -53.3% (active) | -72% (active) | -88% (active) | 43.4% | -96.7% (active) | -86.3% (active) | 65.7% | -45.2% (active) | -42.8% (active)
CCSc1nc2scc(C)c2c(=O)[nH]1 | 105% | 97.7% | 99.4% | 88.6% | 110% | 101% | 92.3% | 89.7% | 99.2% | 96%
O=CN1N=C(c2cccc(Nc3ccnc4cc(Cl)ccc34)c2)CC1c1ccccc1 (stereo not given) | 1.53% (active) | 34.3% | 30.9% | 10.6% | 32.2% | 30.3% | 11.8% | 5.63% (active) | 8.4% (active) | 10%
COC1=CC(c2ccc[nH]2)=N/C1=C\c1[nH]c(C)c(C)c1CCC(=O)OCc1ccccc1 | -28.9% (active) | -22.1% (active) | -30% (active) | -77.1% (active) | -0.0887% (active) | -39.5% (active) | -23.5% (active) | -19.8% (active) | 0.65% (active) | -23.7% (active)
Clc1ccc2c(NC3CCC(N4CCOCC4)CC3)ccnc2c1 (stereo not given) | 113% | 72.6% | 90.5% | 75.3% | 80.8% | 73.8% | 75.1% | 75.5% | 85.5% | 74.4%
COc1ccc(F)cc1/C=C/C(=O)/C=C(/C=C/c1cc(F)ccc1OC)OB(F)F | 84.1% | 71.3% | 8.78% (active) | -9.88% (active) | 32.9% | 2.25% (active) | 28.7% | 108% | -14.7% (active) | -16.5% (active)
